Reference: PubChem BioAssay (EPA / NIEHS)
Calls of active or inactive are those of the source. Rule for the calls: active = hit-call score of the fitted dose curve at least 0.9, where 1 is the maximum; inactive = score below 0.9.

Assay: CCTE_Shafer_MEA_acute_cross_correlation_HWHM: CCTE's Neural Acute Assay for Cross Correlation at Half Width at Half Maximum, Shafer Lab (AID 2284026)
Method: CCTE_Shafer_MEA_acute assay is conducted using Axion Biosystems 48 well microelectrode array (MEA) plates and Maestro recording system. Each well of the MEA plate contains a grid of 16 microelectrodes embedded in the culture surface. Electrically active cells, such as neurons, can be cultured over the electrodes, and electrical activity in these cells can be recorded extracellularly. The spontaneous firing of neurons is captured from each electrode on a microsecond timescale providing both temporally and spatially precise data. […] The CCTE_Shafer_MEA_acute assay uses primary cultures of rat cortical neurons. As these cultures mature over time, neural networks develop functional activity and form cohesive networks in which electrical activity can be highly coordinated. Baseline 40-minute recordings are made on days post-plating 13 or 15, followed by a secondary 40-minute recording after chemical exposure.CCTE_Shafer_MEA_acute_cross_correlation_HWHM is a component of the CCTE_Shafer_MEA_acute assay. It measures the distance along the x-axis (phase lag) from the left half maximum height to the center of the cross-correlogram of action potential firing during a recording in a microelectrode array (MEA) using Axion Biosystems Maestro 768 channel amplifier with the AxIS adaptive spike detector. Smaller values indicate a narrower correlogram (greater synchrony). The recordings before and after chemical treatment are used to calculate a percent change in the half width at half maximum of the cross-correlogram in each well.Data from the assay component CCTE_Shafer_MEA_acute_cross_correlation_HWHM was analyzed into 1 assay endpoint. This assay endpoint, CCTE_Shafer_MEA_acute_cross_correlation_HWHM, was analyzed in the negative analysis fitting direction relative to DMSO as the negative control and baseline of activity. Using a type of functional reporter, gain or loss-of-signal activity can be used to understand electrical activity.
Spontaneous activity in the cortical cultures was recorded using an Axion Biosystems Maestro 768 channel amplifier and Axion Integrated Studios (AxIS) v1.8 (or later) software. The amplifier recorded from all channels simultaneously (gain = 1200 x; sampling rate = 12.5 kHz/channel): raw signals were filtered with a Butterworth band-pass filter (300-5000 Hz), which filters out slower local field potentials leaving only fast potentials, i.e., "spikes", arising from extracellular currents associated with action potentials (Pine 2006; Wheeler and Nam 2011). On-line spike detection of filtered signals was conducted with the AxIS adaptive spike detector, using a threshold of 8x the root mean squared (rms) noise on each channel. Any electrodes with rms noise levels greater than 5 uV were grounded (e.g., no data were recorded). Once grounded, an electrode was grounded for the duration of the experiment. All recordings were conducted at 37 C. Wells were deemed usable if on the day of the exposure >/= 10 electrodes were active (defined as >/= 5 spikes/min). On DIV 13 or 15, a minimum of three wells from one cortical culture preparation were treated with each compound (0.03-40 uM). Prior to recording baseline activity, each mwMEA plate was placed in the Maestro at 37 C and allowed to sit for 20 min while firing rates stabilized. Baseline activity (40 min) was recorded before the addition of each compound. An additional 40 min of spontaneous activity was recorded in the presence of each compound. Changes in network parameters relative to baseline were assessed following compound treatment.

| SMILES | AC50 | outcome |
| --- | --- | --- |
| O=C(Nc1ccc([N+](=O)[O-])cc1Cl)c1cc(Cl)ccc1O | 1.08 µM (active) | – |
| CSC(=O)c1cccc2nnsc12 | – | inactive |
| O=C(O)c1ccccc1 | – | inactive |
| O=C(c1ccc(O)cc1O)c1ccc(O)cc1O | – | inactive |
| CCCN(CCC)c1c([N+](=O)[O-])cc(C(F)(F)F)c(N)c1[N+](=O)[O-] | – | inactive |
| CC(C)CCCCCCc1ccc(O)cc1 | 20 µM (active) | – |
| COC(=O)c1ccccc1C(=O)O | – | inactive |
| C=CCOC(Cn1ccnc1)c1ccc(Cl)cc1Cl (centres undefined) | 5.57 µM (active) | – |
| N#CSCSc1nc2ccccc2s1 | 23.9 µM (active) | – |
| CC1(C)C(C=C(Cl)Cl)C1C(=O)OCc1cccc(Oc2ccccc2)c1 (centres undefined) | – | inactive |
| C#CCOC(=O)[C@@H](C)Oc1ccc(Oc2ncc(Cl)cc2F)cc1 | – | inactive |
| OB(O)O | – | inactive |
| O=C(c1ccccc1)C1CCCCC1 | 8.12 µM (active) | – |
| Cc1nn(C)c(Oc2ccccc2)c1C=NOCc1ccc(C(=O)OC(C)(C)C)cc1 | 4.36 µM (active) | – |
| CCNc1nc(N)nc(Cl)n1 | – | inactive |
| CC(C)(c1ccc(O)cc1)c1ccc(O)cc1 | 28.6 µM (active) | – |
| CCCCC(CC)CN1C(=O)C2C3C=CC(C3)C2C1=O (centres undefined) | – | inactive |
| Oc1ccc(C(c2ccc(O)cc2)C(Cl)(Cl)Cl)cc1 | 6.85 µM (active) | – |
| CC(C)(C)[C@@H](O)[C@@H](Cc1ccc(Cl)cc1)n1cncn1 | – | inactive |
